{"source": "PubChem BioAssay (EPA / NIEHS)", "key": {"[1]": {"experiment": "APR_HepG2_MicrotubuleCSK_1hr: Apredica 1-hour HepG2 Assay for Microtubule CSK Stabilty (AID 2282669)", "settings": "HepG2 microtubule cytoskeleton imaging, actives raise or lower the signal", "in_short": "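HepG2 cells exposed 1 h to 0.39–200 uM compound (0.5% DMSO, duplicates), then formaldehyde-fixed, permeabilized and immunostained for alpha-tubulin with Hoechst nuclei. Imaged by ArrayScan high-content analysis; bidirectional fit versus DMSO.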"}, "[2]": {"experiment": "APR_HepG2_MitoticArrest_1hr: Apredica 1-hour HepG2 Assay for Mitotic Arrest (AID 2282672)", "settings": "high-content imaging, actives raise or lower the signal", "in_short": "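HepG2 cells exposed 1 hr to compounds at 0.39–200 uM (0.5% v/v DMSO final), then fixed in 3.7% formaldehyde and immunostained for phospho-histone H3 with Hoechst 33342. Mitotic arrest scored by automated fluorescence imaging, fitted bidirectionally versus DMSO.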"}, "[3]": {"experiment": "APR_HepG2_P-H2AX_1hr: Apredica 1-hour HepG2 Assay for H2AX Phosphorylation (AID 2282673)", "settings": "high-content imaging, actives raise or lower the signal", "in_short": "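HepG2 dosed 1 hr at 0.39-200 uM (0.5% DMSO final), duplicate. Fixed in 3.7% formaldehyde, Triton permeabilized, immunostained for phospho-histone H2A.x (1:200) with Hoechst 33342; ArrayScan 20x imaging, bidirectional fit vs DMSO.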"}, "[4]": {"experiment": "APR_HepG2_MitoMass_1hr: Apredica 1-hour HepG2 Assay for Mitochondrial Mass (AID 2282674)", "settings": "high-content imaging, actives raise or lower the signal", "in_short": "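HepG2 cells dosed 1 hr with 0.39-200 uM compound (0.5% DMSO), duplicate wells. Mitochondria stained with 250 nM MitoTracker Red CMXRos for 30 min before formaldehyde fixation, imaged at 20x by ArrayScan; bidirectional fit versus DMSO.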"}, "[5]": {"experiment": "APR_HepG2_CellCycleArrest_24hr: Apredica 24-hour HepG2 Assay for Cell Cycle Arrest (AID 2282905)", "settings": "imaging, actives raise or lower the signal", "in_short": "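HepG2 cells were exposed to compounds at 0.39–200 uM (ten concentrations, duplicate) in 0.5% v/v DMSO for 24 hr. After formaldehyde fixation and Triton permeabilization, Hoechst 33342-stained nuclei were imaged at 20x; DNA content was quantified, with bidirectional fitting against DMSO.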"}, "[6]": {"experiment": "APR_HepG2_MitoMembPot_1hr: Apredica 1-hour HepG2 Assay for Mitochondrial Membrane Potential (AID 2282675)", "settings": "imaging, actives raise or lower the signal", "in_short": "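HepG2 cells dosed 1 hour with 0.39–200 uM compound in duplicate, 0.5% DMSO final. MitoTracker Red CMXRos (250 nM, 30 min) loaded before formaldehyde fixation; fluorescence quantified by high-content imaging, bidirectional fitting versus DMSO.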"}, "[7]": {"experiment": "APR_HepG2_CellLoss_1hr: Apredica 1-hour HepG2 Assay for Cell Loss (AID 2282668);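 further: curves fitted both ways against DMSO so gain or loss of cells counts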", "settings": "high-content imaging", "in_short": "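HepG2 cells were treated for 1 h with compound at 0.39–200 uM, in duplicate, in 0.5% DMSO. After formaldehyde fixation, Hoechst 33342-stained nuclei were imaged on an ArrayScan to count cells. Data were fitted bidirectionally versus DMSO.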"}, "[8]": {"experiment": "APR_HepG2_p53Act_1hr: Apredica 1-hour HepG2 Assay for p53 Activation (AID 2282671)", "settings": "high-content imaging, actives raise or lower the signal", "in_short": "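HepG2 cells treated 1 h with compound at 0.39–200 uM (10 concentrations, duplicate) in 0.5% DMSO. Formaldehyde-fixed, permeabilised cells immunostained for p53 with Hoechst 33342; high-content imaging, bidirectional fit versus DMSO.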"}, "[9]": {"experiment": "APR_HepG2_NuclearSize_1hr: Apredica 1-hour HepG2 Assay for Nuclear Size (AID 2282670)", "settings": "high-content imaging, actives raise or lower the signal", "in_short": "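HepG2 cells dosed 1 hr with 0.39–200 uM compound (0.5% DMSO), formaldehyde-fixed, Hoechst 33342-stained and imaged at 20x; nuclear diameter from nuclear stain, fitted bidirectionally against DMSO.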"}}, "note": "The source made the active and inactive calls. How the source made its calls: active means hit-call score of the fitted dose curve at least 0.9, where 1 is the maximum; inactive means score below 0.9.", "data": [{"smiles": "CC(C1CC1)C(O)(Cn1cncn1)c1ccc(Cl)cc1", "note": "(stereo not given)", "values": [{"measurement": "outcome", "setting": "[1]", "result": "inactive"}, {"measurement": "outcome", "setting": "[2]", "result": "inactive"}, {"measurement": "outcome", "setting": "[3]", "result": "inactive"}, {"measurement": "outcome", "setting": "[4]", "result": "inactive"}, {"measurement": "outcome", "setting": "[5]", "result": "inactive"}]}, {"smiles": "O=c1ccc(=O)[nH][nH]1", "values": [{"measurement": "outcome", "setting": "[1]", "result": "inactive"}, {"measurement": "outcome", "setting": "[2]", "result": "inactive"}, {"measurement": "outcome", "setting": "[4]", "result": "inactive"}, {"measurement": "outcome", "setting": "[6]", "result": "inactive"}, {"measurement": "outcome", "setting": "[5]", "result": "inactive"}]}, {"smiles": "Cc1cc(C2CC2)nc(Nc2ccccc2)n1", "values": [{"measurement": "outcome", "setting": "[7]", "result": "inactive"}, {"measurement": "outcome", "setting": "[1]", "result": "inactive"}, {"measurement": "outcome", "setting": "[8]", "result": "inactive"}, {"measurement": "outcome", "setting": "[4]", "result": "inactive"}, {"measurement": "AC50", "setting": "[6]", "result": "29.2 µM (active)"}, {"measurement": "outcome", "setting": "[5]", "result": "inactive"}]}, {"smiles": "CN1COCN(Cc2cnc(Cl)s2)C1=N[N+](=O)[O-]", "values": [{"measurement": "outcome", "setting": "[7]", "result": "inactive"}, {"measurement": "outcome", "setting": "[9]", "result": "inactive"}, {"measurement": "outcome", "setting": "[3]", "result": "inactive"}, {"measurement": "outcome", "setting": "[4]", "result": "inactive"}, {"measurement": "outcome", "setting": "[5]", "result": "inactive"}]}, {"smiles": "CCOP(=S)(OCC)Oc1ccc([N+](=O)[O-])cc1", "values": [{"measurement": "outcome", "setting": "[4]", "result": "inactive"}, {"measurement": "outcome", "setting": "[5]", "result": "inactive"}]}, {"smiles": "Nc1nc(N)nc(NC2CC2)n1", "values": [{"measurement": "outcome", "setting": "[9]", "result": "inactive"}, {"measurement": "outcome", "setting": "[4]", "result": "inactive"}, {"measurement": "outcome", "setting": "[5]", "result": "inactive"}]}, {"smiles": "CON=C(C(=O)OC)c1ccccc1CON=C(C)c1cccc(C(F)(F)F)c1", "values": [{"measurement": "outcome", "setting": "[3]", "result": "inactive"}, {"measurement": "outcome", "setting": "[4]", "result": "inactive"}, {"measurement": "outcome", "setting": "[6]", "result": "inactive"}, {"measurement": "outcome", "setting": "[5]", "result": "inactive"}]}, {"smiles": "C#CCC1=C(C)C(OC(=O)C2C(C=C(C)C)C2(C)C)CC1=O", "note": "(stereo not given)", "values": [{"measurement": "outcome", "setting": "[7]", "result": "inactive"}, {"measurement": "outcome", "setting": "[9]", "result": "inactive"}, {"measurement": "outcome", "setting": "[2]", "result": "inactive"}, {"measurement": "outcome", "setting": "[3]", "result": "inactive"}, {"measurement": "outcome", "setting": "[4]", "result": "inactive"}, {"measurement": "outcome", "setting": "[6]", "result": "inactive"}, {"measurement": "AC50", "setting": "[5]", "result": "151 µM (active)"}]}, {"smiles": "CCc1cccc(CC)c1N(COC)C(=O)CCl", "values": [{"measurement": "outcome", "setting": "[2]", "result": "inactive"}, {"measurement": "outcome", "setting": "[4]", "result": "inactive"}, {"measurement": "AC50", "setting": "[5]", "result": "60.9 µM (active)"}]}, {"smiles": "CCOP(=O)(OCC)Oc1cc(C)nc(C(C)C)n1", "values": [{"measurement": "outcome", "setting": "[1]", "result": "inactive"}, {"measurement": "outcome", "setting": "[2]", "result": "inactive"}, {"measurement": "outcome", "setting": "[3]", "result": "inactive"}, {"measurement": "outcome", "setting": "[4]", "result": "inactive"}, {"measurement": "outcome", "setting": "[5]", "result": "inactive"}]}]}
